# Data reported in PubChem BioAssay AID1508600 (Functional Genomics Laboratory (NCATS/FGL), 2020).
# Screen size: about 53,000 sequences; about 3,700 (7%) were called active. The full list was thinned out, with actives kept by preference. Values without a mark were called inactive.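 The calls were made as follows: active = gene knockdowns whose robust z-score for IL-1 alpha signal is at least 2 or at most -2, so actives lie on both sides; inactive = the rest.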
# Experiment: Components of the Cytosolic LPS Sensing Pathway: Gene Identification via Genome-wide siRNA Screen
# Conditions: RAW264.7 macrophages, IL-1a HTRF, actives lie on both sides, screened at 100 nM (by protocol), cells primed 5 h with Pam3CSK4 first
# Source text: Non-canonical inflammasome activation by cytosolic LPS is a critical component of the host response to Gram-negative bacterial infection, however we lack a comprehensive understanding of the cellular processes that control this pathway. Here we describe a genome-wide siRNA screen to identify genes regulating the mouse macrophage IL-1 alpha response to cytosolic LPS.
# RAW264.7 cells were maintained in complete DMEM media, comprising DMEM with 4.5 g/L glucose, 10% FBS (Gemini Bio-Products, West Sacramento, CA), 2 mM Glutamine (Lonza) and 20 mM HEPES (Lonza), hereafter complete DMEM.
# The RNAi screen was conducted in 384-well format using the Ambion Silencer Mouse Genome siRNA Library (#4391425), which consists of three unique, nonoverlapping, nonpooled siRNAs for each of 17,000 gene targets. siRNA reagents ([…]) were stamped into 384-well white flat-bottom microplates (Corning, 3570) using a Velocity11 VPrep liquid handling system (Agilent) integrated into a BioCel robotic platform (Agilent) in columns 1-22, leaving columns 23-24 empty for negative (Ambion, Negative control #1) and positive (mouse Casp4) controls, respectively. The median value of each plate's negative control column was used to normalize sample wells, and the positive control was used to assess transfection efficiency and assay performance.
# Lipofectamine RNAiMAX Transfection Reagent ([…]; Invitrogen) was added in […] serum-free, antibiotic-free media to plate wells using a Thermo Scientific Matrix WellMate and Microplate Stacker. Plates were incubated for 45 min at room temperature to allow for the sufficient formation of siRNA-lipid complexes. Cells were seeded at a density of 1x10^4 cells per well in 20 microL media containing 20% (vol/vol) FBS without antibiotics. The final concentration of siRNA in each well was 100 nM. Cells were cultured for 48h at 37 degrees C in 5% CO2 before addition of […] of TLR ligand Pam3CSK4 for 5 hours. The medium was then removed, replaced with […] growth media and cell were transfected with […] of LipidA and TransIT-TKO (Mirus) for 24 hour. At the end of the LipidA treatment, […] of supernatant was transferred to a 384 Greiner Bio-one non-binding low volume plate and […] of IL-1a HTRF reagent (Cisbio, 62MIL1APEH) was added and incubated at room temperature overnight. The plates were read on an EnVision plate reader (PerkinElmer). Cell viability was measured by adding 20ul Cell Titer Glo to the original plate and running a luminescence read on the EnVision. The quantified IL-1a signal for each siRNA gene-targeted well was divided by the median of the negative control wells and multiplied by 100 to achieve a negative control normalized value for each well/siRNA. This normalized value was then used to generate a robust z-score by first taking the log of each value and then by subtracting the median and dividing by the […].
row,Sequence,z-score
1,GGUUGUGACAAUGUGAUCCTT against Coro1a,-2.22 (active)
2,GCCCGAUUAAAAUAAAUUGTT against Arih2,0.636
3,GGCUGGCUUUGAACUCAAUTT against Zfp36,-1.28
4,GCCGUGCAACACUUCUACATT against Esrrb,-0.471
5,CGAGGAGAAUUUGUAAUGATT against Etfrf1,-0.554
6,GGAAAGGAAUGUUCAAAUUTT against Psmb8,2.02 (active)
7,GGACUGAAGUGAAAUAAAUTT against Trav13-5,-0.949
8,GGCCAGACCUUUGUGAAUGTT against Ctse,-1.96
9,GGUUCUGUCUUUUACUUUCTT against Olfr1496,0.232
10,GGGAUACAGAUUUUGUUUATT against Olfr1261,-0.116
11,GCUCACAUUGAGUGGUUGGTT against Ncbp3,0.542
12,CCACCAUCAUGAGAGAGGATT against Olfr350,0.00462
13,GGAUCUUGAAGACCAAAAATT against Kazn,-2.14 (active)
14,GGCUCUGUGCAGACAUUUCTT against Pop5,-1.51
15,GGGUAUGAUGUGAUUGCUCTT against Eif4a2,0.0435
16,CCCGUAAGGUAACAAACCGTT against Polr3k,-1.14
17,GGAGAUUGACCUGGUCAACTT against Cav1,1.44
18,CCAUUAUGGGAGGAAGAUUTT against Clvs2,0.969
19,GCCCAGAUCAAUUUGAGCGTT against Grhl2,-0.674
20,GCAUUUAAUGGCAUUACUGTT against Otol1,0.596
21,GGAGUCAUAUGCACAGAUCTT against Tcte3,-0.706
22,GGAGACAGUGGUAUUUUGATT against Birc5,0.468
23,GGAAUUGAGGUGAUGGAUATT against Sfxn4,-0.144
24,CCUUGUAAGUGAGAUCCGATT against Olfr118,1.38
25,CCCUGUAAAGAUCGAGAAGTT against Zfp296,0.241
26,GCUUCUGAUAGAUCAUAAGTT against Aoc3,-0.276
27,GGUCCUUCGUAGUUGUGGUTT against Sp110,1.33

row,Sequence,z-score
1,GCGAGUGCUUGGCUAUUAUTT against Ckap2,-0.234
2,GCUUCCUACGGUGUGUCAATT against Hnrnpu,-2.43 (active)
3,GCAUACCUAGACUGAAAACTT against Rilpl2,-0.477
4,GCUCUCUCUCAUUGAUCUCTT against Olfr697,-1.63
5,GGACCAAAGAUGCAUCAGUTT against Zfyve16,-0.788
6,GGAGAGUGACAUCAUCGUATT against Obsl1,-0.0139
7,CCCGAACCUUAGUAAAUGUTT against Psmd8,0.308
8,GGCCUCAGUUGGACUUGAATT against Scn10a,-0.352
9,GGCAGAGCUAGAUCAAAUUTT against Retreg1,3.58 (active)
10,GGUAGACACACACAUUCAUTT against Ampd3,0.633
11,GGUUCAACAAAACAGGCUUTT against Serpina1f,-1.01
12,GGAAGAGGAAUAUUACCAGTT against Marveld3,-2.16 (active)
13,CGACAAUACUCUCUUCAAGTT against Fst,0.691
14,GGUUGGAAUUGUGCAAUAATT against Fbxo48,0.164
15,GGGCAAACCUUCUAAACUATT against Ttpa,0.505
16,GGCAACACUGUGGCUAAGUTT against Ankrd13d,2.74 (active)
17,GGACCAUCCCUGUUUUAUATT against Ifrd2,-0.0712
18,GGCAAAGAGUGGUAAGAGUTT against Olfr1166,-2.72 (active)
19,CCGGUUCACUGCUUGACCUTT against Wbp1,0.87
20,GGCAAGCACAAUGAUCAUUTT against Trappc11,-2.36 (active)
21,GCCACUUCCUGGAUAAGGATT against Ftl2-ps,-2.88 (active)
22,GGGCUACUCAAAGAAGAUATT against Galnt5,-0.357
23,GGCUCAAAGUUUUCAGAGATT against Kctd14,-0.0155
24,GCGACAACUUAAAGACCGGTT against Cand2,0.0878
25,GGCAGAGUAUGAGUUUGACTT against Camk1,0.699
26,CCAAAGCCUGAAAUGGUGGTT against Cxcr4,-2.36 (active)
27,GGUAGGAGGUAUUUCCCACTT against Shisa5,0.197
